The results in this text go back to PubChem BioAssay (NCATS).

Experiment [1] in a line: Primary qHTS for inhibitors of nuclear receptor binding SET domain protein 2 (NSD2) in an isogenic RCH-ACV NSD2 p.E1099K mutant (9B) (AID 1645876; also: nearly all actives have a fitted effect of over 70% in size; also: potency is read from the fitted curve at half-maximal effect). (In general: Quantitative high-throughput screening tests each substance at several concentrations.)
Experiment [2] can be described thus: Primary qHTS for inhibitors of nuclear receptor binding SET domain protein 2 (NSD2) in an RCH-ACV wild type WT cells (2C) (AID 1645877). Also: nearly all actives have a fitted effect of over 70% in size. Also: potency is read from the fitted curve at half-maximal effect.
In experiment [3] the target is Rap guanine nucleotide exchange factor 3 (Homo sapiens) (UniProt O95398). Kind of experiment: Confirmatory qHTS for antagonist of cAMP-regulated guanine nucleotide exchange factor 3 (EPAC1) (AID 1645880).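 Also: plate controls were DMSO only for no effect and full effect of the ATA control for full effect; nearly all actives have a fitted effect of over 55% in size.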 The text has this:
(§1) Assay Provider (PI): Xiaodong Cheng Ph.D. The University of Texas Medical Branch, […], TX MLPCN Grant: NS066510 In multi-cellular eukaryotic organisms, the effects of cAMP are transduced by two ubiquitously-expressed intracellular cAMP receptors, the classic protein kinase A/cAMP-dependent protein kinase (PKA/cAPK) and the more recently discovered exchange protein directly activated by cAMP/cAMP-regulated guanine nucleotide exchange factor (EPAC/cAMP-GEF). Both PKA and EPAC are ubiquitously expressed in all tissues, and an increase in intracellular cAMP levels will lead to the activation of both PKA and EPAC. Therefore, careful dissections of the individual role and relative contribution of EPAC and PKA within the overall cAMP signaling in various model systems are critical for further elucidating the mechanism of cAMP signaling. To date no EPAC-specific antagonists and agonist, as well as isoform-specific agonists have been reported, and developing EPAC-specific pharmacological probes to determine the physiological functions that EPAC play in the overall cAMP-mediated signaling remains a major challenge within the research field. […] This qHTS will be used to screen the Molecular Libraries Small Molecule Repository (MLSMR) as a concentration-titration series using the NCGC unique quantitative screening (qHTS) platform to find activators for EPAC1. […] Activators are identified by monitoring the change in fluorescence signal as the exchanged free BODIPY-GDP has a reduced fluorescence compared to Rap1-bound BODIPY-GDP. […]
Briefly, three uL of reagents (100 nM EPAC1, 250 nM RAP1B-BODIPY-GDP, 50 uM GDP) were dispensed into a 1536-well Greiner black solid-bottom medium binding assay plate. […] The assay plates were read at 5 minute intervals for 30 minutes in the ViewLux plate reader using 480nm excitation and 540nm emission filters. […]

The target is the same in experiment [4]. Kind of experiment: Confirmatory qHTS for agonist of cAMP-regulated guanine nucleotide exchange factor 3 (EPAC1) (AID 1645881).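 Also: EPAC1 catalysed release of BODIPY-GDP from Rap1B seen as fluorescence loss; 100% = effect of cAMP agonist control; nearly all actives have a fitted effect of over 75% in size.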
Experiment [5] deals with Rap guanine nucleotide exchange factor 4 (Homo sapiens) (UniProt Q8WZA2). Kind of experiment: Confirmatory qHTS for antagonist of cAMP-regulated guanine nucleotide exchange factor 4 (EPAC2) (AID 1645885). Also: % is scaled to controls: 0 for no effect and ±100 for the full control effect; nearly all actives have a fitted effect of over 25% in size.
Experiment [6] has the same target. Kind of experiment: Confirmatory qHTS for agonist of cAMP-regulated guanine nucleotide exchange factor 4 (EPAC2) (AID 1645884).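 Also: nucleotide exchange releases bodipy-GDP from Rap1 and this lowers its fluorescence; % is scaled to controls: 0 for no effect and ±100 for the full control effect; nearly all actives have a fitted effect of over 65% in size.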
Experiment [7] concerns the target Rap guanine nucleotide exchange factor 3 (Homo sapiens) (UniProt O95398). Briefly: Counterscreen qHTS for antagonist of cAMP-regulated guanine nucleotide exchange factor 3 (EPAC1) (AID 1645888).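 Also: fluorescence loss as bound BODIPY-GDP is released from Rap1B; % of control where 0% means no effect.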 The procedure, abridged:
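Rap1B–BODIPY-GDP (250 nM) with 50 uM GDP; compounds pin-transferred to 9.74 nM–152 uM final (activator) or from 7.32 nM upwards (inhibitor). Fluorescence Ex/Em 480/540 nm read at 5 and 30 min, then after adding cAMP or buffer, at room temperature.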

Experiment [8] has the same target. Kind of experiment: Counterscreen qHTS for agonist of cAMP-regulated guanine nucleotide exchange factor 3 (EPAC1) (AID 1645889). Also: % of control where 0% means no effect; nearly all actives have a fitted effect of over 40% in size.
Description: as §1, with “EPAC.” for “EPAC. Therefore, careful dissections of the individual role and relative contribution of EPAC and PKA within the overall cAMP signaling in various model systems are critical for further elucidating the mechanism of cAMP signaling. To date no EPAC-specific antagonists and agonist, as well as isoform-specific agonists have been reported, and developing EPAC-specific pharmacological probes to determine the physiological functions that EPAC play in the overall cAMP-mediated signaling remains a major challenge within the research field.”
EPAC1 Counterscreen PROTOCOL TABLE SEQUENCE No. (e.g., 1, 2, 3, etc.); […] […] Fluorescence. (Read 1), Ex/Em = 480 nm / 540 nm. […] Fluorescence. (Read 2), Ex/Em = 480 nm/ 540 nm. […] Fluorescence. (Read 3), Ex/Em = 480 nm / 540 nm. […] Fluorescence. (Read 4), Ex/Em = 480 nm / 540 nm. […]
In general terms: The purpose of a counterscreen is to sort out artefacts and off-target activity.

SMILES strings stand for the structures. Several values for one entry are separate records, joined by “and”; a condition that tells them apart may be missing. Equal entries are not always repeated. Records with an inconclusive call do not appear. More than one record can exist for a structure, and the calls need not agree. Activity calls are given as the source filed them. Calls follow the shape of the dose curve; as a rule, active = well fitted curve in the direction sought with a large enough effect; inconclusive = small, poorly fitted or top-dose-only effect, or another doubt; inactive = no such curve, though single readings can be large; an effect the other way counts as inactive or inconclusive.

Sequence of Rap guanine nucleotide exchange factor 4 (Homo sapiens) (Q8WZA2 whole entry, looked up): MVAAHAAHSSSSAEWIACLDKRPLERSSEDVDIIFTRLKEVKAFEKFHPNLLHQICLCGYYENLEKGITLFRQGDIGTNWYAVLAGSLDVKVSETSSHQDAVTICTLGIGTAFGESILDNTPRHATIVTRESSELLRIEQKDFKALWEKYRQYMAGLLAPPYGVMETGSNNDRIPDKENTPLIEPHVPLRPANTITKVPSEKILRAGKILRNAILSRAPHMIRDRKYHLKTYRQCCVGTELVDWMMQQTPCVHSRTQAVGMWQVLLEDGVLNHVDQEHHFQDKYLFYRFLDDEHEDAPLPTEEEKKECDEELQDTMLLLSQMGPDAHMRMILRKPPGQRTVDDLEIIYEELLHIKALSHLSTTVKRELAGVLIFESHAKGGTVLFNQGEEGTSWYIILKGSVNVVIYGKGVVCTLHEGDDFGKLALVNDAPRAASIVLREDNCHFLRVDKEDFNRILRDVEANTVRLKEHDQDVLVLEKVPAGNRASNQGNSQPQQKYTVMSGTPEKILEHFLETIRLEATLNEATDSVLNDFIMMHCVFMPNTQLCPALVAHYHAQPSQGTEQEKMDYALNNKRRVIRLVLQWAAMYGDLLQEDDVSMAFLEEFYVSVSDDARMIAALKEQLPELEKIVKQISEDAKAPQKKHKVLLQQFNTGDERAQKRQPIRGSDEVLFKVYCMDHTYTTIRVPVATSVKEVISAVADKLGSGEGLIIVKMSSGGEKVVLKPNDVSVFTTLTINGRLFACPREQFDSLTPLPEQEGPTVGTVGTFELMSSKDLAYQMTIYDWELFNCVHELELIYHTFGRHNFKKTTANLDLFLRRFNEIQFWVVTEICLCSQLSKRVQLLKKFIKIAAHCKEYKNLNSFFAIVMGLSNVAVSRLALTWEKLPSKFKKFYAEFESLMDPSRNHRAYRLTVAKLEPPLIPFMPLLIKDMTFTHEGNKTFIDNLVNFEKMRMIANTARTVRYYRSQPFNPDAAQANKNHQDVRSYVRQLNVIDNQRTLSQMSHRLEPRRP
Sequence of Rap guanine nucleotide exchange factor 3 (Homo sapiens) (O95398 whole entry, looked up): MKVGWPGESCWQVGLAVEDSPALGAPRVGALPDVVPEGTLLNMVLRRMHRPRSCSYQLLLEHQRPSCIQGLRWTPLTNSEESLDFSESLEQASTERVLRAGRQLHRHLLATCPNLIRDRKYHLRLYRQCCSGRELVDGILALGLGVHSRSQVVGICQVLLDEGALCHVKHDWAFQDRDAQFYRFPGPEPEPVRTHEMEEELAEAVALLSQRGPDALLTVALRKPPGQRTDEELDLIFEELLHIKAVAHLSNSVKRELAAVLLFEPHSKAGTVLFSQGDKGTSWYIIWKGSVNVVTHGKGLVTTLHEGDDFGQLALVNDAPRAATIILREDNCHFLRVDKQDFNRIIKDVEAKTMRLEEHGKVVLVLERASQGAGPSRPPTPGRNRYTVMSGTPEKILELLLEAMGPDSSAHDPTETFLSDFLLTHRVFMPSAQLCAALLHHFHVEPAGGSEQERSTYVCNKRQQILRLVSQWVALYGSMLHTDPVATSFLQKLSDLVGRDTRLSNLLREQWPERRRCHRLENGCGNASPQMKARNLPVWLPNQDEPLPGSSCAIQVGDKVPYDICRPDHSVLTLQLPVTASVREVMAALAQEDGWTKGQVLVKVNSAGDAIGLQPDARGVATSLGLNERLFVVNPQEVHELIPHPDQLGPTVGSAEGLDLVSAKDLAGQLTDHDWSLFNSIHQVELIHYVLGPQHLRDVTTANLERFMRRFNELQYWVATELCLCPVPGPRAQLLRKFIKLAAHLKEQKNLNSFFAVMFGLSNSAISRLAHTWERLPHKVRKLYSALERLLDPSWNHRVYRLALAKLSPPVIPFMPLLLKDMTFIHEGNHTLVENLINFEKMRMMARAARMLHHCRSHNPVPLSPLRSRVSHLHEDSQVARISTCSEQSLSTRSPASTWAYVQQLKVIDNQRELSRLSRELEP

Take `CC(C)(C)NC[C@H](O)c1ccc(O)cc1Cl`: the Potency entry in experiment [1] and in experiment [2] was “inactive” throughout.
On to `CCCC[N+]1(C)[C@H]2CC(OC(=O)[C@H](CO)c3ccccc3)C[C@H]1[C@H]1O[C@H]12` (stereo partly specified), for which, in experiment [1], the Potency entry was “inactive”.
Take `CC1=C(O)C(=O)C=C2C1=CC=C1[C@@]2(C)CC[C@@]2(C)[C@@H]3C[C@](C)(C(=O)O)CC[C@]3(C)CC[C@]12C`: the Potency in experiment [1] was 1.48 µM (active); in experiment [2], 1.66 µM (active).
As for `CSCC[C@@H](NC(=O)[C@@H](Cc1ccccc1)NC(=O)CNC(=O)CNC(=O)[C@@H](N)Cc1ccc(O)cc1)C(=O)O`, in experiment [1], the Potency entry is “inactive”.
For `CCNC(=O)CC1N=C(c2ccc(Cl)cc2)c2cc(OC)ccc2-n2c(C)nnc21` (stereo unspecified), the Potency in experiment [1] was 9.34 µM (active) and inactive and 515 nM (active); in experiment [2], 5.9 µM (active) and inactive and 409 nM (active).
Regarding `O=[N+]([O-])/N=C1\NCCN1Cc1ccc(Cl)nc1`, the Potency result in experiment [1] and in experiment [2] was “inactive” each time.
With `COC(C)(C)CCCC(C)C/C=C/C(C)=C/C(=O)OC(C)C` (stereo unspecified), the Potency entry in experiment [1] and in experiment [2] was “inactive” throughout.
On to `Nc1ccc(N=Nc2ccccc2)cc1`, for which the Potency in experiment [1] is 6.11 µM (active).
For the molecule `CN1[C@H]2CC(O)C[C@H]1[C@H]1O[C@H]12` (stereo partly specified), the Potency result in experiment [1] and in experiment [2] was “inactive” each time.
On to `CO/C=C(/C(=O)OC)c1ccccc1Oc1cc(Oc2ccccc2C#N)ncn1`, for which the Potency in experiment [1] and in experiment [2] was 24.3 µM (active) in each case.
As to `CC1=C(C(=O)O)N2C(=O)[C@@H](N)[C@H]2SC1`, in experiment [1], the Potency result was “inactive”.
As for `O=C(O)CCCOc1ccc(Cl)cc1Cl`, the Potency entry in experiment [1] and in experiment [2] was “inactive” in each case.
For the molecule `CN(C)NC(=O)CCC(=O)O`, the Potency entry in experiment [1] and in experiment [2] was “inactive” in each case.
As for `COc1cc([C@@H]2c3cc4c(cc3[C@@H](O)C3COC(=O)C32)OCO4)cc(OC)c1O` (stereo partly specified), the figures for the Potency in experiment [1] and in experiment [2] were 0.417 µM (active) and 0.372 µM (active), respectively.
For `CCN1CCN(C(=O)Cc2ccc(Nc3ncc(F)c(Nc4ccc(C(=O)Nc5ccccc5Cl)cc4)n3)cc2)CC1`, the Potency in experiment [1] was 2.31 µM (active) and 2.63 µM (active); in experiment [2] it was 2.31 µM (active) and 2.35 µM (active).
For the molecule `C/C=C(/C)C(=O)O[C@H]1C(C)=C2[C@H]([C@@H]1OC(=O)CCCCCCC)[C@@](C)(OC(C)=O)C[C@H](OC(=O)CCC)[C@@]1(O)[C@H]2OC(=O)[C@@]1(C)O`, the Potency in experiment [1] is 5.8 nM (active) and 16.6 nM (active).
As to `CC[N+]1(CCOC(=O)C(O)(c2ccccc2)c2ccccc2)CCCCC1`, the Potency entry in experiment [1] and in experiment [2] was “inactive” throughout.
As for `O=C(O)COc1ccccc1`, the Potency entry in experiment [1] is “inactive”.
Take `CCOCCOC(C)=O`: in experiment [1], the Potency entry was “inactive”.
Take `COc1nn(CSP(=S)(OC)OC)c(=O)s1`: the Potency is 9.69 µM (active) in experiment [1] and 13.7 µM (active) in experiment [2].
For `O=C1C(I)=CC(=C(c2cc(I)c(O)c(I)c2)c2ccccc2C(=O)O)C=C1I`, the Potency entry in experiment [1] and in experiment [2] was “inactive” each time.
`CN[C@@H]1Cc2cccc3[nH]c(=O)n(c23)C1`: the Potency result in experiment [1] was “inactive”.
On the same count and under the same terms, to `CCC(=O)O[C@@H]1C=C2CCC3C(CCC4(C)C3CC[C@@H]4OC(=O)CC)C2CC1` (stereo partly specified) belongs “inactive”.
Turning to `C[C@]12CC[C@@H]3[C@@H](CCC4=CC(=O)CC[C@@H]43)[C@@H]1CC[C@@H]2OC(=O)CCc1ccccc1`, the Potency entry in experiment [1] and in experiment [2] was “inactive” each time.
As for `CCNC(=O)C[C@@H]1N=C(c2ccc(Cl)cc2)c2cc(OC)ccc2-n2c(C)nnc21`, the Potency is 459 nM (active) and 590 nM (active) in experiment [1]; 459 nM (active) and 833 nM (active) in experiment [2].
On to `O=c1cccc2n1CC1CNC[C@H]2C1`, for which the Potency entry in experiment [1] and in experiment [2] was “inactive” throughout.
Consider `Cc1c(C(=O)Nc2cccc(C(F)(F)F)c2)cc(-c2ccccc2)n1CCCN1CCOCC1`, for which the Potency in experiment [1] is 20.9 µM (active); in experiment [2] it was 23.5 µM (active).
Consider `COC[C@H]1OC(=O)c2coc3c2[C@@]1(C)C1=C(C3=O)[C@@H]2CC[C@H](O)[C@@]2(C)C[C@@H]1OC(C)=O`, for which the Potency in experiment [1] and in experiment [2] was 0.58 µM (active) in each case.
As for `Nc1c(Cl)c(Cl)c(Cl)c(Cl)c1Cl`, the Potency entry in experiment [1] and in experiment [2] was “inactive” throughout.
For the molecule `CCC1(CCC(C)C)C(=O)NC(=O)NC1=O`, the Potency result in experiment [1] and in experiment [2] was “inactive” throughout.
`CN1CCN(c2ccc([N+](=O)[O-])c3no[n+]([O-])c23)CC1`: the Potency in experiment [2] was 20.9 µM (active).
Turning to `Fc1cc(Br)ccc1CBr`, the Potency entry in experiment [1] and in experiment [2] was “inactive” each time.
For `O=C(Oc1ccc([N+](=O)[O-])cc1)N1CCN(Cc2cccc(Oc3ccccc3)c2)CC1`, the Potency result in experiment [1] and in experiment [2] was “inactive” in each case.
For `CC(O)CN1CCN(CC(=O)[O-])CCN(CC(=O)[O-])CCN(CC(=O)[O-])CC1.[Gd+3]` (stereo unspecified), the Potency result in experiment [1] and in experiment [2] was “inactive” each time.
With `O=C(O)CNC(=O)c1c(O)c2ccccc2n(Cc2ccccc2)c1=O`, the Potency result in experiment [1] and in experiment [2] was “inactive” throughout.
For `COCCOCCO`, in experiment [2], the Potency entry was “inactive”.
For `O=[N+]([O-])c1c(Cl)c(Cl)cc(Cl)c1Cl`, the Potency result in experiment [1] and in experiment [2] was “inactive” each time.
As for `Cc1cc(O)ccc1Cl`, the Potency entry in experiment [1] and in experiment [2] was “inactive” each time.
`Cc1nc(-c2ccc(-c3ccc(C(=O)N4CCc5cc6c(cc54)C4(CCN(C)CC4)CO6)cc3)c(C)c2)no1`: the outcome in experiment [3] and in experiment [4] was inactive. Also, the Potency entry in experiment [5] was “inactive”.
With `CCCCOC(=O)c1ccccc1C(=O)OCc1ccccc1`, the outcome in experiment [3], in experiment [4], in experiment [7] and in experiment [8] was inactive. Moreover, in experiment [6], the activation was 4.15% [at 17.1 µM] (inactive).
Consider `CN(C)[C@@H]1C(=O)C(C(N)=O)=C(O)[C@@]2(O)C(=O)C3=C(O)c4c(O)cccc4[C@@](C)(O)[C@H]3[C@H](O)[C@@H]12`, for which the call in experiment [4] and in experiment [6] was inactive. For the same molecule, the Potency entry in experiment [5] is “inactive”.
